{"source": "ChEMBL document CHEMBL5724796", "about": "“Tm Shift (DSF) assay results for EUbOPEN Chemogenomics Library” (2024)", "note": "Non-standard residues stand in square brackets, D forms with d. Residues, ends and D or L forms follow the SMILES beside them. *: point of attachment. Benzoyl(4-tBu) = CC(C)(C)c1ccc(C(=O)*)cc1; Lys(Et2) = CCN(CC)CCCC[C@H](N)C(=O)O"}
{"biological_target": "T1, Aurora kinase A (Homo sapiens) (UniProt O14965)", "T1 sequence (whole entry)": "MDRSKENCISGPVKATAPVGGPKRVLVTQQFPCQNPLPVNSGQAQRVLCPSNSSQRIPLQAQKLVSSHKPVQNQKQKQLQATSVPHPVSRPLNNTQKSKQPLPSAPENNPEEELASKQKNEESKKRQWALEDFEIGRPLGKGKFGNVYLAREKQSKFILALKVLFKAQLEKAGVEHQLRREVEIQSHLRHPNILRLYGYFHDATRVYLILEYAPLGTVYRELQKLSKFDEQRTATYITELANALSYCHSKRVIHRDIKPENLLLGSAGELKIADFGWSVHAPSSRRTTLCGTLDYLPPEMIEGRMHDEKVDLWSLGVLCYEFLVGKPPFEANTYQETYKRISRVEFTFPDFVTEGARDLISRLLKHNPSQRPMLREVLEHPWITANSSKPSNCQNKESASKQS", "conditions": "Compound concentration 20.0 uM", "units": {"ΔTm": "°C"}}
{"smiles": "O=C(CCCCCCNC(=O)c1cnc(N(c2ccccc2)c2ccccc2Cl)nc1)NO", "ΔTm": -0.63}
{"smiles": "O=C1Nc2ccccc2C2(CCN(CC(Cc3ccccc3)Nc3nc4ccc(F)cc4s3)CC2)N1", "note": "(centres undefined)", "ΔTm": -2.22}
{"smiles": "C[C@@H]1CN(Cc2ncccn2)C[C@H]1c1nc2c(cnn2C2CCOCC2)c(=O)[nH]1", "ΔTm": -2.46}
{"smiles": "CNCCCN1c2ccccc2CCc2ccccc21", "ΔTm": -1.87}
{"smiles": "O=C(NCc1ccc(Cl)cc1)C1CCN(S(=O)(=O)c2cc(Cl)cc(Cl)c2)CC1", "ΔTm": -1.55}
{"smiles": "COCCOCCn1nc2c(c1C)-c1c(Cl)ccc3c1c(C)c(C(=O)O)n3CCCOc1cc(cc3c(F)c(Cl)ccc13)CCc1cc(nn1C)CSC2", "ΔTm": 0.82}
{"smiles": "O=c1[nH][nH]c(=O)c2cc(OCc3ccccc3F)ccc12", "ΔTm": -0.33}
{"smiles": "CCN(CC)CCCC[C@H](NC(=O)[C@H](CC(C)C)NC(=O)[C@H](C)NC(=O)[C@H](Cc1ccccc1)NC(=O)c1ccc(C(C)(C)C)cc1)C(=O)N[C@@H](CO)C(=O)OC", "note": "({Benzoyl(4-tBu)}-FAL[Lys(Et2)]S-OMe)", "ΔTm": -1.22}
{"smiles": "Cc1cc(-c2ccccc2)cc(C(=O)NNS(=O)(=O)c2ccccc2)c1F", "ΔTm": -4.21}
{"smiles": "COc1ccc([C@@H]2CNC(=O)C2)cc1OC1CCCC1", "ΔTm": -2.43}
{"smiles": "CC(C)[C@@H]1NC(=O)[C@H](Cc2ccc(O)cc2)NC(=O)[C@@H](CC(=O)O)NC(=O)S[C@@H](C(=O)O)NC(=O)[C@H]([C@H](C)O)NC(=O)[C@H](Cc2ccc(O)cc2)NC(=O)[C@H](Cc2c[nH]c3ccccc23)NC(=O)[C@H](CCCNC(=N)N)NC(=O)[C@H](Cc2c[nH]c3ccccc23)NC(=O)[C@H](C)NC(=O)[C@H](CO)NC(=O)[C@H](CCCNC(=N)N)NC(=O)[C@H]([C@H](C)O)NC(=O)[C@H](CC(N)=O)NC(=O)[C@H](Cc2ccc(O)cc2)NC1=O", "ΔTm": -2.45}
{"smiles": "COc1cc(Nc2ncc(F)c(Nc3ccc4c(n3)N(COP(=O)(O)O)C(=O)C(C)(C)O4)n2)cc(OC)c1OC", "ΔTm": 13.3}
{"smiles": "COC(=O)[C@H]1[C@H]2C[C@@H]3c4[nH]c5cc(OC)ccc5c4CCN3C[C@H]2C[C@@H](OC(=O)c2cc(OC)c(OC)c(OC)c2)[C@@H]1OC", "ΔTm": -0.63}
{"smiles": "O=C(CCCCCCNC(=O)c1cnc(N(c2ccccc2)c2ccccc2)nc1)NO", "ΔTm": -0.51}
{"smiles": "CCC[C@@H]1CNCc2c1[nH]c(=O)c(C#N)c2N1CCC2(CC1)CC2", "ΔTm": -0.58}
{"smiles": "Cc1ccc(F)c2cc(C(=O)N[C@@H]3CCC[C@H](N4CC[C@H](N(C)S(C)(=O)=O)C4)C3)[nH]c12", "ΔTm": 0.21}
{"smiles": "NC(=O)c1cc(F)cc2c1C(=O)N(C1CCN(C3CCC(F)(F)CC3)CC1)C2", "ΔTm": -1.86}
{"smiles": "CCCC[C@]1(CC)CS(=O)(=O)c2cc(CNC(CC(=O)O)CC(=O)O)c(OC)cc2[C@@H](c2ccccc2)N1", "ΔTm": -1.84}
{"smiles": "C[C@@H](Oc1ccc(S(C)(=O)=O)cc1C(=O)N1C[C@@H]2C[C@]2(c2cc(C(F)(F)F)on2)C1)C(F)(F)F", "ΔTm": -2.51}
{"smiles": "CCN(CC)C(=O)/C(C#N)=C/c1cc(O)c(O)c([N+](=O)[O-])c1", "ΔTm": -0.58}
{"smiles": "Cc1cc(C)c(CNC(=O)c2cc(Cl)c3c(c2C)O[C@@](C)([C@H]2CC[C@H](N(C)C)CC2)O3)c(=O)[nH]1", "ΔTm": -0.52}
{"smiles": "O=C(CCCCCCC(=O)Nc1ccc([C@H]2O[C@@H](CSc3nc(-c4ccccc4)c(-c4ccccc4)o3)C[C@@H](c3ccc(CO)cc3)O2)cc1)NO", "ΔTm": 2.82}
{"smiles": "Cc1ncc(Cl)cc1NCc1ccc(C(=O)N[C@@H](CC2CCCC2)C(=O)NC2CC2)s1", "ΔTm": 7.63}
{"smiles": "COc1ccc(CC[C@H]2CCC[C@@H](CCc3ccc(OC)cc3)N2C[C@@H](O)CO)cc1", "ΔTm": -2.3}
{"smiles": "C=C(C)[C@@H](CC=C(C)C)C[C@@]12C[C@@H](CC=C(C)C)C(C)(C)[C@@](CC=C(C)C)(C(=O)C(C(=O)c3ccc(O)c(O)c3)=C1O)C2=O", "ΔTm": 0.51}
{"smiles": "CNC(=O)c1cc(Nc2ccnc(Nc3ccc(CCNC(=O)OC(C)(C)C)cc3)n2)n[nH]1", "ΔTm": -0.62}
{"smiles": "O=C(c1cc(Cc2n[nH]c(=O)c3ccccc23)ccc1F)N1CC(CNC2CC2)C1", "ΔTm": -2.47}
{"smiles": "CCCCOc1c(OC)cc(C(=O)NCC2(N(C)C)CCOCC2)cc1OC", "ΔTm": -2.39}
{"smiles": "Cn1c(=O)cc(N2CCC[C@@H](N)C2)n(Cc2cc(F)ccc2C#N)c1=O", "ΔTm": -0.72}
{"smiles": "CCOCC1(COCC)CCC(c2n[nH]cc2CN(C)CCNC)CC1", "ΔTm": -0.08}
{"smiles": "CCCNC(=O)[C@H]1O[C@@H]1C(=O)N[C@H](C(=O)N1CCC[C@H]1C(=O)O)[C@@H](C)CC", "ΔTm": -1.17}
{"smiles": "CCS(=O)(=O)N1CC(CC#N)(n2cc(-c3ncnc4[nH]ccc34)cn2)C1", "ΔTm": 5.08}
{"smiles": "C[C@H]1CO[C@@H]2Cn3cc(C(=O)NCc4ccc(F)cc4F)c(=O)c(O)c3C(=O)N12", "ΔTm": -0.95}
{"smiles": "CN(C)CCCNC(=O)c1ccc(-c2cc(O)c3ncccc3c2)cc1", "ΔTm": -1.28}
{"smiles": "COC[C@H](NC(=O)c1ccn(S(C)(=O)=O)c1)C(=O)Nc1nc(-c2cccc(-c3ccn(C)n3)c2)cs1", "ΔTm": -2.2}
{"smiles": "Cc1c(Nc2ccc(S(=O)(=O)N3CCN(C)CC3)cc2F)nc2ccc(-c3cnn(C4CC4)c3)cn2c1=O", "ΔTm": -1.87}
{"smiles": "COc1cc(C(=O)NCC2(N(C)C)CCCC2)cc(OC)c1OCc1ccccc1", "ΔTm": -0.99}
{"smiles": "COc1ccc(-c2ccc(-c3cn(C(=O)N4CCCCC4c4ccccc4)nn3)cc2)cc1", "note": "(centres undefined)", "ΔTm": -1.09}
{"smiles": "OC[C@H]1O[C@@H](c2ccc(Cl)c(Cc3ccc(O[C@H]4CCOC4)cc3)c2)[C@H](O)[C@@H](O)[C@@H]1O", "ΔTm": -1.72}
